# Experimental data as given in the supplement of paper PMC11417369.
# Over roughly 25,000 sequences, “ln(normalized median fluorescence intensity)” has its median near 9.7; the highest 2% begin near 11. The sample as a whole holds a higher share of the highest values than the screen did.
# Test system: PfAP2-HC AP2 domain (GST-tagged)
# Assay: gcPBM binding intensity (ln(normalized median fluorescence intensity)); higher = stronger DNA binding
# Method in brief: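 Alexa488 anti-GST antibody, scanned at 488 nm, detected GST-tagged P. falciparum DNA-binding domains that had been expressed in E. coli and incubated for 1 h on an Agilent 4 × 180k array. The array carried primer-extended double-stranded 36-bp intergenic genomic probes and negative controls. Binding intensity is the highest Masliner-normalised natural-log median intensity across replicate spots of either orientation of each probe.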
row,Sequence,gcPBM binding intensity (ln)
1,AATATAAAAATGTTTACACACACACCGAAATATATT [CACACA_site8800],11.2
2,CACAAAAATAAACACACACACATATATATTTATTAT [CACACA_site5923],11.1
3,AATTTGTTGAAACACACACACACATACATATATATA [CACACA_site2287],11.3
4,ATAGACAGCGCACAAACACACAAACACCCACCCACA [CACACA_site8043],10.1
5,AAAAAAAAAAAAAAAACACACACATACACCCAAAAA [CACACA_site7910],10.5
6,GTAAAAATAAAAACTGGTACACAAGTTGTTATAAAA [XGTACX_site502],9.76
7,ATTATAGACACGCGCACACACAACAAAAAAAAAAAA [CACACA_site9180],11.3
8,AAAGTAAAAGAAAGCACACACACATGTATATATGTA [CACACA_site3857],10.2
9,GTAAAAAAATAGCACACACACAAAAACACGCACAAA [CACACA_site6723],11.4
10,AAAATGAACTCACGAGCACACACACCCATATATATA [CACACA_site8247],10.3
11,AATAAAAAAAAACGCACACACAAATATATTCCATTC [CACACA_site1224],10.4
12,TGTTGTAACAAAAGTACACACACATTTCTATAAATT [CACACA_site8894],9.86
13,CAAAAGGATAGGCACACACACACACCGATATATATA [CACACA_site8685],10.7
14,AAAAAATCACGACACACACACACACTAAAAAAAAAA [CACACA_site6792],11.3
15,TTATTTTACTTTTATGCAACTAAAAATATTGCTATA [XGTACX_negctrl_site277],9.6
16,CATAGATACATACACGCACACACATATATATATATA [CACACA_site13],10.3
17,TACTAAGAATTAATATAACAAAATAAAAAAAAAAAA [XGTACX_negctrl_site346],9.44
18,ATATATATTATGTGTGTGCACTTTTGTTATTATTAT,10.2
19,ATATATCTATATAGAAATGTATATATATATATGTGT [TGCATGCA_negctrl_site349],9.77
20,TGTACAAATATGTACACACACACATATTTATTTATA [CACACA_site6419],10.2
21,AGCACACCCACAAAAACACACACAAAGGTGTTCTTA [CACACA_site8355],10.5
22,CCCACAGACGGACACACACACACATATATATATATA [CACACA_site4352],11.1
23,ATATCTTATGTTATCACACACACACGCACAAAACAG [CACACA_site6800],10.3
24,TATATGTTTGAATATACACACAACATATTTATATAT [CACACA_site7832],9.74
25,ATATAGTAAAATTATACACACATGAATTTTCCCATA [CACACA_site3113],9.81
